According to PubChem BioAssay (NCI):
Compounds without any hit were thinned out: in the full panel of roughly 79,000, 15% have a hit. Calls of active or inactive are those of the source. Rule as the data show it: active = growth inhibition above about 70%; inactive = the rest.

Tests used:
[1] = NCI Yeast Anticancer Drug Screen. Data for the mec2-1 strain (AID 157); conditions: S. cerevisiae mec2-1 strain, active compounds read high
In short: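 Strain: mec2-1 (DNA repair/cell cycle alteration). Compound exposure, then growth measured; inhibition expressed relative to vehicle.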

[2] = NCI Yeast Anticancer Drug Screen. Data for the rad14 strain (AID 159);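 also: 0% = growth of vehicle-treated control cultures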; conditions: S. cerevisiae rad14 strain growth inhibition, active compounds read high
In short: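 Inhibition of growth is reported for a repair-deficient yeast mutant following compound treatment, calculated relative to cultures that received vehicle.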

[3] = NCI Yeast Anticancer Drug Screen. Data for the sgs1 mgt1 strain (AID 161);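 also: 0% = growth of cultures given vehicle only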; conditions: S. cerevisiae sgs1 mgt1 strain, active compounds read high
In short: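 Read-out: growth inhibition vs vehicle controls. Cells: mutant yeast strain deficient in DNA damage repair.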

[4] = NCI Yeast Anticancer Drug Screen. Data for the CLN2oe strain (AID 163);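 also: 0% = growth of vehicle-only control cultures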; conditions: S. cerevisiae CLN2oe strain, active compounds read high
In short: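 Growth of a genetically modified yeast strain is measured after compound exposure and compared with cultures given vehicle alone.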

[5] = NCI Yeast Anticancer Drug Screen. Data for the cln2 rad14 strain (AID 165);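 also: 0% = growth equal to vehicle treated cultures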; conditions: S. cerevisiae cln2 rad14 strain, active compounds read high
In short: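 Compounds are applied to the cln2 rad14 yeast strain, and growth is then compared with that of vehicle-treated cultures to give inhibition.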

[6] = NCI Yeast Anticancer Drug Screen. Data for the bub3 strain (AID 167); conditions: S. cerevisiae bub3 mutant strain, active compounds read high
In short: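 Mutant yeast screening strain plus compound; vehicle-treated cultures serve as the 0% inhibition reference.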

[7] = NCI Yeast Anticancer Drug Screen. Data for the wt2 strain (AID 169); conditions: S. cerevisiae wt2 strain growth inhibition, active compounds read high
In short: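 This strain belongs to a panel of yeast strains with defined genetic alterations in DNA damage repair or cell cycle control. Compounds are applied, and growth inhibition is measured against vehicle-treated cultures.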

[8] = NCI Yeast Anticancer Drug Screen. Data for the mlh1 strain (AID 171);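 also: 0% = growth of vehicle-treated control cultures of the same strain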; conditions: S. cerevisiae mlh1 strain growth inhibition, active compounds read high
In short: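 Growth of the mutant yeast strain after compound exposure, expressed as inhibition relative to vehicle-only controls.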

[9] = NCI Yeast Anticancer Drug Screen. Data for the sgs1 strain (AID 173);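 also: 0% = growth of vehicle-only control cultures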; conditions: S. cerevisiae sgs1 mutant, active compounds read high
In short: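 Growth of a yeast strain bearing a defined genetic alteration is measured after compound treatment. Inhibition is expressed relative to vehicle-only controls.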

[10] = NCI Yeast Anticancer Drug Screen. Data for the mlh1 rad18 strain (AID 175); conditions: S. cerevisiae mlh1 rad18 strain growth inhibition, active compounds read high
In short: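 Read-out is yeast growth inhibition, calculated against vehicle-only controls. The compound was applied to a strain engineered with DNA damage repair alterations.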

[11] = NCI Yeast Anticancer Drug Screen. Data for the rad18 strain (AID 177); conditions: S. cerevisiae rad18 mutant growth inhibition, active compounds read high
In short: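 Growth of the mutant yeast strain after compound exposure, normalised to vehicle-only cultures.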

[12] = NCI Yeast Anticancer Drug Screen. Data for the rad52 strain (AID 147);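 also: 0% = growth of vehicle-treated control cultures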; conditions: S. cerevisiae rad52 mutant growth inhibition, active compounds read high
In short: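 Compounds are applied to a genetically defined yeast strain lacking normal DNA damage repair, and inhibition of growth is expressed relative to cultures given vehicle only.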

[13] = NCI Yeast Anticancer Drug Screen. Data for the rad50EPP+ strain (AID 151);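 also: 0% = growth of vehicle-treated control cultures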; conditions: S. cerevisiae rad50 mutant strain, active compounds read high
In short: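 Compounds were applied to the rad50EPP+ yeast strain, which bears a defined DNA repair alteration, and growth inhibition was determined relative to vehicle-treated cultures.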

[14] = NCI Yeast Anticancer Drug Screen. Data for the mgt1 strain (AID 153); conditions: S. cerevisiae mgt1 mutant growth inhibition, active compounds read high
In short: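 Strain: mgt1 yeast, one of a set carrying defined DNA damage repair or cell cycle control alterations. Compound-treated growth compared with vehicle.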

[15] = NCI Yeast Anticancer Drug Screen. Data for the rad50 strain (AID 155);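 also: 0% = growth of vehicle-only cultures of the same strain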; conditions: S. cerevisiae rad50 strain growth inhibition, active compounds read high
In short: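 Vehicle-treated cultures provide the reference for the growth inhibition reported for compound-exposed, repair-deficient yeast.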

[16] = at 5.0 µM (retest, dose inferred, filed as 0.5)
[17] = at 50.0 µM (retest, dose inferred, filed as 5.0)

Measured: growth inhibition

CC(C)C(C)/C=C\C(C)C1CCC2C3=CC=C4CC(O)CCC4(C)C3CCC21C (stereo unspecified)
inactive: [1]; at 100.0 µM -17% | [2]; at 1.2 µM -1% | [2]; at 3.7 µM 6% | [2]; at 11.0 µM 1% | [2]; at 33.0 µM -2% | [2]; at 100.0 µM 27% | [3]; [16] 17% | [3]; [17] 48% | [3]; at 50.0 µM 66.7% | [4]; at 1.2 µM 0% | [4]; at 3.7 µM -2% | [4]; at 11.0 µM -2% | [4]; at 33.0 µM -4% | [4]; at 100.0 µM 11% | [5]; at 50.0 µM 35.4% | [6]; at 1.2 µM -1% | [6]; at 3.7 µM 3% | [6]; at 11.0 µM -2% | [6]; at 33.0 µM -10% | [6]; at 50.0 µM 42% | [6]; at 100.0 µM 32% | [7]; at 1.2 µM 0% | [7]; at 3.7 µM 1% | [7]; at 11.0 µM 1% | [7]; at 33.0 µM 1% | [7]; at 100.0 µM 14% | [8]; at 1.2 µM -1% | [8]; at 3.7 µM -3% | [8]; at 11.0 µM -5% | [8]; at 33.0 µM -11% | [8]; at 100.0 µM 10% | [9]; at 1.2 µM -1% | [9]; at 3.7 µM -4% | [9]; at 11.0 µM -3% | [9]; at 33.0 µM -6% | [9]; at 100.0 µM 19% | [10]; [16] 40% | [11]; at 1.2 µM -2% | [11]; at 3.7 µM -5% | [11]; at 11.0 µM -13% | [11]; at 33.0 µM -19% | [11]; at 100.0 µM -7%
active: [5]; [16] 91% | [5]; [17] 95% | [6]; [16] 99% | [6]; [17] 99% | [10]; [17] 81% | [10]; at 50.0 µM 86.5%

CCc1c(Cl)c(C)cc(O)c1Cl
inactive: [12]; at 1.2 µM 4% | [12]; at 3.7 µM -9% | [12]; at 11.0 µM 8% | [12]; at 33.0 µM 22% | [13]; at 1.2 µM -27% | [13]; at 3.7 µM -13% | [13]; at 11.0 µM 8% | [13]; at 33.0 µM 42% | [14]; at 1.2 µM 19% | [14]; at 3.7 µM 5% | [14]; at 11.0 µM 29% | [14]; at 33.0 µM 49% | [15]; at 1.2 µM -27% | [15]; at 3.7 µM -30% | [15]; [16] 38% | [15]; at 11.0 µM -27% | [15]; at 33.0 µM 23% | [1]; at 1.2 µM -10% | [1]; at 3.7 µM 1% | [1]; [16] 46% | [1]; at 11.0 µM 5% | [1]; at 33.0 µM 12% | [2]; at 1.2 µM -8% | [2]; at 3.7 µM -46% | [2]; at 11.0 µM -19% | [2]; at 33.0 µM 4% | [3]; [16] -26% | [3]; [17] 46% | [4]; at 1.2 µM -7% | [4]; at 3.7 µM -18% | [4]; at 11.0 µM -4% | [4]; at 33.0 µM 6% | [5]; [16] 32% | [5]; [17] 44% | [6]; at 1.2 µM -8% | [6]; at 3.7 µM -19% | [6]; [16] 3% | [6]; at 11.0 µM -7% | [6]; at 33.0 µM 20% | [6]; [17] 53% | [7]; at 1.2 µM -35% | [7]; at 3.7 µM -30% | [7]; at 11.0 µM -26% | [7]; at 33.0 µM -9% | [8]; at 1.2 µM 6% | [8]; at 3.7 µM -7% | [8]; at 11.0 µM 12% | [8]; at 33.0 µM 19% | [9]; at 1.2 µM -4% | [9]; at 3.7 µM -4% | [9]; at 11.0 µM 5% | [9]; at 33.0 µM 33% | [10]; [16] 35% | [11]; at 1.2 µM -20% | [11]; at 3.7 µM 6% | [11]; at 11.0 µM -23% | [11]; at 33.0 µM -46% | [11]; at 100.0 µM 50%
active: [12]; at 100.0 µM 96% | [13]; at 100.0 µM 89% | [14]; at 100.0 µM 95% | [15]; [17] 91% | [15]; at 50.0 µM 91.4% | [15]; at 100.0 µM 94% | [1]; [17] 94% | [1]; at 50.0 µM 84.7% | [1]; at 100.0 µM 93% | [2]; at 100.0 µM 90% | [3]; at 50.0 µM 86.2% | [4]; at 100.0 µM 75% | [5]; at 50.0 µM 77.2% | [6]; at 50.0 µM 92.6% | [6]; at 100.0 µM 85% | [7]; at 100.0 µM 92% | [8]; at 100.0 µM 82% | [9]; at 100.0 µM 91% | [10]; [17] 85% | [10]; at 50.0 µM 89.5%
